Assay [1] relates to HT29 RNF43 G659fs (RNF43 659mut, CRISPR-edited). Description: cell viability activity relative to DMSO (negative = inhibition); higher = more viable cells (less growth inhibition). To be noted: 5 µM; 96 h. The procedure:
(§1)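 Broad Repurposing Library primary screen at a single dose of 5 uM. HT29 sg-Ctrl and HT29 RNF43 G659fs CRISPR-edited isogenic cells were seeded at 2500 cells/well in 384-well plates in duplicate and treated for 96 h. Viability was read by CellTiter-Glo and reported as % activity relative to DMSO, with MG132 as the positive control (negative = growth inhibition).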

Assay [2] concerns HT29 sg-Ctrl (RNF43 wildtype). The assay is described as above. To be noted: 5 µM; 96 h. The procedure:
as §1

As for `CC(C)C[C@H](NC(=O)[C@H](CCc1ccccc1)NC(=O)CN1CCOCC1)C(=O)N[C@@H](Cc1ccccc1)C(=O)N[C@@H](CC(C)C)C(=O)[C@@]1(C)CO1`, the cell viability activity in assay [1] was -97.1%; in assay [2], -96.6%.
Consider `CC(=O)O[C@@]12CO[C@@H]1C[C@H](O)[C@@]1(C)C(=O)[C@H](O)C3=C(C)[C@@H](OC(=O)[C@H](O)[C@@H](NC(=O)OC(C)(C)C)c4ccccc4)C[C@@](O)([C@@H](OC(=O)c4ccccc4)[C@H]21)C3(C)C`, for which the cell viability activity in assay [2] is -58.6%.
On the same count and under the same terms, the figure for `CN1CCN(CCOc2cc(OC3CCOCC3)c3c(Nc4c(Cl)ccc5c4OCO5)ncnc3c2)CC1` is -58.9%; for `COc1ccc(-c2cc3nccn3c(Nc3ncccc3C(N)=O)n2)cc1OC` it is -32.6%; for `O=C(Nc1ccncc1)Nc1ccc(-c2nc(N3CCOCC3)nc(N3C4CCC3COC4)n2)cc1` it is -36.2%.
For `CN1CC[C@@H](c2c(O)cc(O)c3c(=O)cc(-c4ccccc4Cl)oc23)[C@@H]1CO`, in assay [2], the cell viability activity was -82.7%.
On the same count and under the same terms, the same measure for `Cc1ccc(C(=O)Nc2ccc(CN3CCN(C)CC3)c(C(F)(F)F)c2)cc1C#Cc1cnc2cccnn12`: -78.4%; for `CC(C)C[C@@H](C=O)NC(=O)[C@H](CC(C)C)NC(=O)[C@H](CC(C)C)NC(=O)OCc1ccccc1`: -96.2%; for `O=C1c2c(O)ccc(O)c2C(=O)c2c(NCCNCCO)ccc(NCCNCCO)c21`: -99.7%.
As for `CN(C)c1ccc(C(=O)NCCCCCCC(=O)NO)cc1`, the cell viability activity in assay [2] was -82%.
On to `CC[C@@H]1C(=O)N(C)c2cnc(Nc3ccc(C(=O)NC4CCN(C)CC4)cc3OC)nc2N1C1CCCC1`, for which the cell viability activity in assay [2] is -90.4%.
Same read-out and setting: the same measure for `CC(C)NCCCn1c(Sc2cc3c(cc2I)OCO3)nc2c(N)ncnc21`: -85.8%; for `CC(C)[C@H](C(=O)Nc1ccc(C(=O)NO)cc1)c1ccccc1`: -89.9%; for `Cc1nc(Nc2ncc(C(=O)Nc3c(C)cccc3Cl)s2)cc(N2CCN(CCO)CC2)n1`: -60.3%.
On the same count and under the same terms, the figure for `COc1ncc(-c2ccc3nccc(-c4ccnnc4)c3c2)cc1NS(=O)(=O)c1ccc(F)cc1F` is -89.3%; for `O=c1cc(N2CCOCC2)oc2c(-c3cccc4c3sc3ccccc34)cccc12` it is -57.1%.
As to `O=C(CCCCCN1C(=O)c2cccc3cccc(c23)C1=O)NO`, in assay [2], the cell viability activity is -71.7%.
Take `CC(C)(C)c1ccc(C(=O)CCCN2CCC(OC(c3ccccc3)c3ccccc3)CC2)cc1`: the cell viability activity in assay [2] is -92.1%.
On the same count and under the same terms, the figure for `CCCCCCCCCCCCCCCC[N+](C)(C)Cc1ccccc1` is -34.3%.
Still for that read-out and setting: the same measure for `COc1c(C)c2c(c(O)c1C/C=C(\C)CCC(=O)O)C(=O)OC2`: -27.7%.
On the same count and under the same terms, the same measure for `CC(C)(C)c1ccc(-c2nc3ccccc3[nH]2)cc1`: -67.1%; for `COc1cc(NC(C)CCCN)c2ncccc2c1` (stereo not given): -22.4%; for `COc1cc(N2CCC(N3CCN(C)CC3)CC2)ccc1Nc1ncnc(Nc2ccccc2S(=O)(=O)C(C)C)n1`: -27.7%.
`COC(=O)Nc1nc2cc(C(=O)c3ccccc3)ccc2[nH]1`: the cell viability activity in assay [2] is -51.4%.
Still for that read-out and setting: the figure for `CCS(=O)(=O)c1cccc(-c2cc(C(=O)NC3CCN(C)CC3)c(C)c3[nH]c4ncc(C)cc4c23)c1` is -85.9%; for `CC(C)c1ccc(C(=O)N=C(N)N)cc1S(C)(=O)=O` it is -5.71%.
Still for that read-out and setting: the same measure for `CN(C)C(=O)CCSC(SCCC(=O)O)c1cccc(/C=C/c2ccc3ccc(Cl)cc3n2)c1` (stereo not given): 5.04%.
As for `CCC1=C[C@@H]2CN(C1)Cc1c([nH]c3ccccc13)[C@@](C(=O)OC)(c1cc3c(cc1OC)N(C)[C@H]1[C@@](O)(C(=O)OC)[C@H](OC(C)=O)[C@]4(CC)C=CCN5CC[C@]31[C@@H]54)C2`, the cell viability activity in assay [2] was -40%.
As for `Cc1ccc(-n2nc(C(C)(C)C)cc2NC(=O)NCc2cc(F)ccc2Oc2ccc3c(cnn3CCO)c2)cc1`, in assay [2], the cell viability activity is -42.9%.
Still for that read-out and setting: the figure for `CNC(=O)c1ccccc1Nc1nc(Nc2ccc3c(c2OC)CCC[C@H](N2CCN(CCO)CC2)C3)ncc1Cl` is -85.5%; for `COc1cc([C@@H]2c3cc4c(cc3[C@@H](O[C@@H]3O[C@@H]5CO[C@@H](C)O[C@H]5[C@H](O)[C@H]3O)[C@H]3COC(=O)[C@H]23)OCO4)cc(OC)c1OP(=O)(O)O` it is -24.7%.
`COc1cc2c(Nc3ccc(Cl)c(Cl)c3F)ncnc2cc1OC[C@@H]1C[C@@H]2CN(C)C[C@@H]2C1`: the cell viability activity in assay [2] was -90.3%.
Still for that read-out and setting: the figure for `Cc1nc(-c2cn3c(n2)-c2ccc(-c4cnn(C(C)(C)C(N)=O)c4)cc2OCC3)n(C(C)C)n1` is -48.5%; for `COC(=O)Nc1nc2cc(C(=O)c3cccs3)ccc2[nH]1` it is -78.3%.
Regarding `CC[C@@]1(O)C(=O)OCc2c1cc1n(c2=O)Cc2c-1nc1cc(F)c(C)c3c1c2[C@@H](N)CC3`, the cell viability activity in assay [2] was -90.4%.
Same read-out and setting: the figure for `C=CCCCCCCCCC(=O)O` is -72%.
Still for that read-out and setting: the same measure for `CCCCc1oc2ccccc2c1C(=O)c1cc(I)c(OCCN(CC)CC)c(I)c1`: -98.9%; for `COC(=O)N[C@@H](C)CNc1nccc(-c2cn(C(C)C)nc2-c2cc(Cl)cc(NS(C)(=O)=O)c2F)n1`: -72.4%; for `CC1(COc2ccc3c(c2)ncn3-c2ccc3cccc(N4CCC(N)CC4)c3n2)COC1`: -98%.

Source of the values: the supplement of paper PMC9177965.
